Results: PubChem BioAssay (NCI)
This is part of a sample that, as a whole, favours compounds with a hit. Of some 79,000 tested, about 15% had one in any assay. Activity calls are given as the source filed them. Rule as the data show it: active = growth inhibition above about 70%; inactive = the rest.

experiment: NCI Yeast Anticancer Drug Screen. Data for the bub3 strain (AID 167); settings: S. cerevisiae bub3 mutant strain, at 50.0 µM, hits give high values
Description: Growth inhibition of yeast strains with defined genetic alterations is measured as a screen for potential anti-cancer activity. Selected strains with alterations in DNA damage repair or cell cycle control were exposed to compounds and growth inhibition was measured relative to vehicle treated controls. The strain used in this assay is bub3

| SMILES | growth inhibition |
| --- | --- |
| CCC(CC)C(=O)NCC(=O)NO | 0.6% (inactive) |
| Cn1c(=O)c2c(nc(CCC(N)=O)n2C)n(C)c1=O | 11.8% (inactive) |
| CCCCCCCCCCCCCCCCC1=C(C(=O)OC)NC(N)=NC1O (stereo not given) | 4.7% (inactive) |
| O=C1c2ccccc2C(O)(c2ccc(O)cc2)c2ccccc21 | 6.1% (inactive) |
| CN(C)C(=O)c1cccc(C2CCCCC2)c1O | -18.6% (inactive) |
| Fc1ccc(C2(c3ccc(F)cc3)CCCO2)cc1 | -4.1% (inactive) |
| CC(C)CCC(C)(C)COC(=O)c1ccc([N+](=O)[O-])cc1 (tested in a mixture with another compound) | 2.15% (inactive) |
| CC(C)=CCCC(C)(O)C1CC=C(C)CC1 (stereo not given) | -13.9% (inactive) |
| O=C(O)c1ccc([N+](=O)[O-])cc1Cl | -3.25% (inactive) |
| S=C1NC=CC(S)N1 (stereo not given) | 11.2% (inactive) |
| COc1cc(/C=N/NC(=O)C(=O)N/N=C/c2cc(OC)c(OC)c(OC)c2)cc(OC)c1OC | -20% (inactive) |
| Cc1c([N+](=O)[O-])cc(C(C)(C)C)c(OC(=S)N(C)C)c1[N+](=O)[O-] | 14.7% (inactive) |
| Nc1nnc2nc(CC(=O)c3ccccc3)c(CC(=O)c3ccccc3)nn12 | -29% (inactive) |
| Nc1nc(SCc2ccccc2Cl)cc(C(=O)O)n1 | 44% (inactive) |
| O=C(c1ccccc1)C1Nc2ccc(Cl)cc2C2C=CCC12 (stereo not given) | -0.35% (inactive) |
| CCN(CC)N=Nc1ccc(S(N)(=O)=O)cc1 | -5.1% (inactive) |
| Cc1ccccc1NC(=O)C(C)C | 15.2% (inactive) |
| CCOC(=O)c1ccc(N[C@@H]2c3cc4c(cc3C(c3cc(OC)c(O)c(OC)c3)[C@H]3C(=O)OCC32)OCO4)cc1 (stereo not given in full) | 88% (active) |
| CCOC(=O)C(Cc1ccc([N+](=O)[O-])cc1)NC(=O)CC1c2ccccc2-c2ccccc21 (stereo not given) | -9.9% (inactive) |
| N#CCCC1C(=O)CCCC1=O | 6.9% (inactive) |

| SMILES | growth inhibition |
| --- | --- |
| Cc1cccc(C)c1NC(=O)C(Cl)Cl | -12% (inactive) |
| CCOC(=O)c1c(C)c(=O)cnc2c(C#N)cnn12 | -1.4% (inactive) |
| CCCCOC(=O)CNC(=O)OC/C=C/C#CC#C/C=C/COC(=O)NCC(=O)OCCCC | 0.3% (inactive) |
| O=C1OC(c2ccc(Cl)c3ccccc23)c2ccccc21 (stereo not given) | 12.8% (inactive) |
| Nc1cnc2c(c1)c(=O)nc1n2CCS1 | 0.5% (inactive) |
| COC(=O)C1=C(C)N(NC(=O)c2cccc(Cl)c2)C(C)(O)C12CCOC2=O (stereo not given) | 0.6% (inactive) |
| O=C(NC(=O)c1c(F)cccc1F)Nc1nc2c(Cl)cccc2s1 | -6.55% (inactive) |
| N#C/C(=C/NC(=S)N=Nc1c(O)[nH]c2ccccc12)C(N)=O | -0.9% (inactive) |
| NC(=S)N1CCCC1 | 17.6% (inactive) |
| COC1=C(OC)C(=O)C2=C(OCO2)C1=O | 16.5% (inactive) |
| Cc1ccc(SCCSc2ccc(C)cc2)cc1 | 29.5% (inactive) |
| COc1ccc2c(c1OC)C(=O)OC2(O)C1=NCCc2cc3c(cc21)OCO3 (stereo not given) | 4.05% (inactive) |
| CC(=O)OCC1COC(C2CC=CCC2C)O1 (stereo not given) | 13.6% (inactive) |
| CC1C2CC(CC(=O)N2)C1(C)C (stereo not given) | 11.2% (inactive) |
| Nc1ccc(C(=O)N/N=C/c2ccc(Cl)cc2Cl)cc1 | 13.1% (inactive) |
| c1cc(C2CCCCC2)ccc1C1CCCCC1 | -16.1% (inactive) |
| ClC(Cl)C1OCCOCCO1 | -0.35% (inactive) |
| O=C1OC(Cc2ccccc2)=N/C1=C/c1ccccc1 | 2.7% (inactive) |
| O=P(CCC(O)c1ccccc1)(c1ccccc1)c1ccccc1 (stereo not given) | -9.6% (inactive) |
| COc1ccc(NC(=O)C2C(=O)N(c3ccc(OC)cc3)C(=O)/C2=N\NC(N)=O)cc1 (stereo not given) | -9.6% (inactive) |
